tim10-1 inh: inhibits growth of tim10-1 mutant yeast; 2.2% of 330,000 active; inhibition, % at 20 µM; S. cerevisiae tim10-1 ts strain growth, BacTiter-Glo, 24 h; AID 463190;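 active means inhibition of at least 40%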;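 further: mutant grown at 25 °C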
Rce1 inh: yeast Ras-converting enzyme inhibition; AID 2563; yeast membranes, quenched prenylated peptide cleavage fluorescence; Q03530; calls only; 0.27% of 290,000 active;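 active means fall in fluorescence gain of 50% or more versus controls, with final raw signal at or below 3038400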
Target sequence (Q03530 whole entry, looked up): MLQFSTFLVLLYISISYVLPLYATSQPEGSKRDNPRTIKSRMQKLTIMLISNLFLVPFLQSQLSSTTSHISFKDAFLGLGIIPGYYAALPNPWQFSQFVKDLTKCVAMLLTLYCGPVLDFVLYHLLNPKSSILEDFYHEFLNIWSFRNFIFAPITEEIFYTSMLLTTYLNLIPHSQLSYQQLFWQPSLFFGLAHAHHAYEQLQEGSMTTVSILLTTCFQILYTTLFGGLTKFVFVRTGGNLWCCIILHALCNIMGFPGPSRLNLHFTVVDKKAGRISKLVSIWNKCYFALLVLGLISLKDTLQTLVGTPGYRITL
PfHsp90 yeast 2: inhibits growth of yeast expressing Plasmodium falciparum Hsp90 | S. cerevisiae expressing PfHsp90, BacTiter-Glo ATP, 48 h; yeast lacking PDR1 and PDR3 efflux regulators | inhibition, % at 9.4 µM | 0.32% of 310,000 active;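 active means every replicate shows inhibition above about 80%, whatever the replicate mean, limit read from the data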
TIM10 inh: growth inhibitors of TIM10 yeast strain; inhibition, % at 10 µM; S. cerevisiae TIM10 strain growth, BacTiter-Glo luminescence, 24 h; AID 463195; 1.4% of 330,000 active;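 active means inhibition of 40% or more at the single tested concentration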;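 further: wild-type TIM10 isogenic control strain grown at permissive 25 °C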
tim23-1 inh: growth inhibitors of tim23-1 mutant yeast. S. cerevisiae tim23-1 growth, BacTiter-Glo luminescence, 24 h. inhibition, % at 20 µM. 1.3% of 330,000 active. AID 463212;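 active means growth inhibition of the mutant yeast at or above 50%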;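 further: temperature-sensitive mutant grown at 25 °C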
tim23-1 conf: tim23-1 yeast growth inhibition, confirmed; inhibition, % at 20 µM; 83% of 4,400 active; shares compounds with tim23-1 inh; AID 463218; S. cerevisiae tim23-1 growth, BacTiter-Glo luminescence, 24 h;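 active means inhibition above about 39% in either of two replicate wells at 20 µM, limit read from the data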;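 further: temperature-sensitive tim23-1 mutant grown at 25 °C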
Hits are given with their value; 0 = inactive; - = no result given; + = active, no number. Compounds with a hit are over-represented: about 3.7% of the library has one in this group of screens.

SMILES	tim10-1 inh	Rce1 inh	PfHsp90 yeast 2	TIM10 inh	tim23-1 inh	tim23-1 conf
Cc1ccc(Nc2cc(C)c3ccc(O)cc3n2)cc1C	0	0	0	0	82	36
Cc1ccnc(Nc2nc(-c3ccc(O)cc3O)cs2)c1	0	-	0	0	86.3	76.7
COc1ccc(-c2oc3ccccc3c2C#CC(C)(C)O)cc1	0	-	0	0	52.3	37.5
COc1ccc(C(=O)NC(=S)N2CCNC(=O)C2)cc1Br	0	0	0	0	0	-
Cc1ccc(-c2nn(-c3ccccc3)cc2NC(=O)CCl)cc1	0	0	0	0	65	44
Cc1cc(=O)oc2c(O)c(O)ccc12	-	-	0	-	-	-
CCCCn1c(N)c(N(CCC(C)C)C(=O)c2ccc3c(c2)OCO3)c(=O)[nH]c1=O	0	-	0	0	62	58
CC(C)c1ccc2nc(NC(=O)C3CC3)sc2c1	0	0	0	0	51.2	52.4
CCC(C)Sc1nnc(NC(=O)c2ccco2)s1 (stereo not given)	-	0	0	-	-	-
Cc1cc(C)nc(/N=C(\N)Nc2ccc(S(=O)(=O)Nc3nccc(C)n3)cc2)n1	0	0	0	0	0	-
Cc1ccc(C(=O)N2CCSC2=S)cc1	0	0	0	0	56.0	51.4
O=C(CSc1nc(C(F)(F)F)cc(=O)[nH]1)Nc1nccs1	0	0	0	0	0	-
CCOC(=O)c1sc2nc(NC(=O)C3CC3)sc2c1C	0	0	0	0	0	-
CCCCn1c(C)cc(C)c(S(=O)(=O)c2ccccc2C)c1=O	0	0	0	0	0	-
COc1ccccc1C(=O)Oc1ccc2ccc(=O)oc2c1	0	0	0	0	68.9	51.5
Cc1cccc(C(=O)Nc2ccc(C(=O)/C=C/c3cccnc3)cc2)c1	-	0	0	-	-	-
CC(C)CCc1noc(CN(CC2CCC2)CC2CCCO2)n1 (stereo not given)	0	0	0	0	0	-
C=CCN1C(c2ccc(OCC)cc2)=CS/C1=C(\C#N)c1nnc2n1CCCCC2	0	-	0	0	0	-
CCOC(=O)c1c2c(n(-c3ccc(OC)cc3)c1C)C(=O)C(=O)c1ccccc1-2	-	-	0	-	-	-
CC(C)(C)c1ccc(OCC(=O)NCc2ccco2)c(Br)c1	0	0	0	0	55.7	62.0
Cc1[nH][nH]c(=O)c1C(c1ccc(-c2ccc(Cl)c(Cl)c2)o1)c1c(C)[nH][nH]c1=O	0	0	0	0	75	46
Cc1cccc(/C=c2\s/c(=C\C(=O)C(C)(C)C)[nH]c2=O)c1	0	0	0	0	50.4	54.2
CN(C)C(=S)Nc1ccc(Cc2ccncc2)cc1	0	0	0	0	0	-
CCSc1ccc([C@@H]2[C@H]3C(=O)N(CC)C(=O)[C@H]3[C@]3(C(=O)OC)CCCCN23)cc1	0	0	0	0	81	45
COc1ccccc1OCC(=O)N/N=C/c1c(O)ccc2ccccc12	0	-	0	0	59	55
SMILES	tim10-1 inh	Rce1 inh	PfHsp90 yeast 2	TIM10 inh	tim23-1 inh	tim23-1 conf
N#C/C(=C\c1c[nH]c2ccccc12)C(=O)NC1CCCC1	0	0	0	0	58.8	44.2
O=C(Nc1ccccc1N(C(=O)c1ccco1)S(=O)(=O)c1cccs1)c1ccco1	0	0	0	0	54	38
COc1ccc(C2=NNC(c3cccs3)=Nc3ccc(OC)cc32)cc1	0	0	0	0	60	61
Cc1cc2c(c(C)nn2-c2ccccc2)c(=O)o1	0	0	0	0	0	-
O=C(O)/C=C\C(=O)Nc1ccc(Oc2ccc(Br)cc2)cc1	0	0	0	0	53	0
NS(=O)(=O)c1ccc(N=Nc2ccc(O)c3ncccc23)cc1	0	0	0	0	0	-
O=C(COC(=O)c1cccs1)Nc1cccc(Cl)c1	0	-	0	0	0	-
NC(=O)NCCc1ccccc1	0	0	-	0	0	-
COc1cc(-c2c(C#N)c(N)nc3c2CCCC3)ccc1O	0	0	0	0	0	-
O=C(Nc1nnc(-c2ccccc2)o1)c1cc(Cl)sc1Cl	0	0	0	0	0	-
CCCCC(=O)NC(c1ccccc1Cl)c1ccc2cccnc2c1O (stereo not given)	0	0	0	0	53.5	49.3
CCCOc1ccc(-c2csc(N)n2)cc1[N+](=O)[O-]	0	0	0	0	57	57
Cc1cc(C)n(CCC(=O)N/N=C/c2ccc(O)cc2)n1	0	0	0	0	0	-
O=C(O)C1CCCN(S(=O)(=O)c2ccc3c(c2)OCCO3)C1 (stereo not given)	0	0	0	0	0	-
COc1ccc(C(C)(C)C)cc1NC(=O)CCCN1C(=O)CN(C)C1=O	0	-	0	0	0	-
c1ccn2c(SCc3ccc4c(c3)OCO4)nnc2c1	0	0	0	0	0	-
O=C1C=C(c2ccc3c(c2)OCCO3)C[C@@H](c2ccc(F)cc2)C1	0	-	0	0	51	48
Cn1c2ccccc2c(=O)c2c(=O)n(C3CCCCC3)c(-c3ccco3)nc21	0	0	0	0	51	49
COCCN(CCOC)c1nc(-c2ccccc2)nc2ccccc12	0	0	0	0	0	-
Cc1ccc(/C=N/NC(=O)c2ccc(OC3CCCC3)cc2)o1	0	0	0	0	58.5	54.5
C/C(=N\Nc1nc(C)cc(-c2ccccc2)n1)c1ccc(O)cc1	0	0	0	0	50	49
Cc1ccnc(Nc2nc(-c3ccc(O)cc3)cs2)c1	0	0	0	0	0	-
Cc1cc(=O)oc2c3c(cc(OCC(=O)NCCCn4ccnc4)c12)OC(C)(C)CC3	0	0	0	0	0	-
Cc1ccc(S(=O)(=O)N2C/C=C\CN(S(=O)(=O)c3ccccc3Br)CC2)cc1	0	-	0	0	0	-
COc1ccc(C2CC(=O)Oc3cc4c(cc32)OCO4)cc1 (stereo not given)	0	-	0	0	61	49
SMILES	tim10-1 inh	Rce1 inh	PfHsp90 yeast 2	TIM10 inh	tim23-1 inh	tim23-1 conf
COc1ccc(C(=O)N2CCN(c3ccccc3)CC2)cc1S(=O)(=O)NC1CC1	0	-	-	0	0	-
COc1cccc(C(=O)Nc2cccc(-c3ccccc3)c2)c1	0	0	0	0	55	49
COc1ccc(-c2c(C)nn3c(C)cc(C)nc23)cc1	0	0	0	0	0	-
COc1cc(C(=O)OCC(=O)Nc2ccc(OC(F)F)cc2)cc(OC)c1OC	0	0	0	0	0	-
CCOc1nc2ccccc2cc1C=O	0	-	0	0	72.3	59.0
O=C1C(Cl)=C(NC2CCCCC2)C(=O)N1Cc1ccccc1	0	0	0	0	0	-
Oc1ccc(Cl)cc1C1=NNC(c2cc(Br)cc3c2OCOC3)C1 (stereo not given)	0	0	0	0	56.0	56.0
OC[C@@H]1[C@@H](c2ccccc2)C(c2ccc(F)cc2)=NN1c1ccccc1	0	-	0	0	56	45
COc1ccc(CCNC(=O)CCC(=O)N2CCOc3ccccc32)cc1OC	0	0	0	0	0	-
COc1ccc(Br)cc1/C=N/Nc1cccc(C(=O)O)c1	0	0	0	0	0	-
CCCN(C(=O)c1cc(C)ccc1C)c1c(N)n(Cc2ccccc2)c(=O)[nH]c1=O	0	-	0	0	0	-
CCCCCCc1ccc(-c2ncc(N)cn2)cc1	0	0	0	0	53	41

Screening data: PubChem, several laboratories
